# According to PubChem BioAssay (NCI):
# Where “and” joins values, the source holds several entries; their conditions need not be identical. Identical values can stand only once. This is part of a sample that, as a whole, favours compounds with a hit. Of some 83,000 tested, about 20% had one in any assay.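 96-well plates, one dose, 48 hours. Percent growth reported; active if below 10.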 Calls of active or inactive are those of the source.
# Key:
# Assay in all cases: NCI-60 one-dose screen, 48 h (100 = growth as untreated, 0 = no growth, -100 = all killed)
# NCI-H23 lung = test system: NCI-H23 lung
# NCI-H226 lung = test system: NCI-H226 lung
# NCI-H322M lung = test system: NCI-H322M lung
# HOP-62 NSCLC = test system: HOP-62 NSCLC
# NCI-H460 lung = test system: NCI-H460 lung
# HOP-92 NSCLC = details: 10 µM unless noted
# NCI-H522 lung = details: 10 µM unless noted
# A549/ATCC NSCLC = test system: A549/ATCC NSCLC
# 786-0 renal = test system: 786-0 renal
# COLO 205 colon = test system: COLO 205 colon
# DU-145 prostate = test system: DU-145 prostate
# K-562 leukemia = test system: K-562 leukemia
# MALME-3M melanoma = test system: MALME-3M melanoma
# MDA-MB-231 breast = test system: MDA-MB-231 breast
# RXF 393 renal = test system: RXF 393 renal
# SF-268 CNS = test system: SF-268 CNS
# SF-295 CNS = test system: SF-295 CNS
# SF-539 CNS = test system: SF-539 CNS
# UACC-257 melanoma = test system: UACC-257 melanoma
# M14 melanoma = test system: M14 melanoma
compound,measurement,setting,value
CC1OC(OC2C(OC3CCC4(C)C(CCC5(C)C4CC=C4C6CC(C)(C)CCC6(CO)C(O)CC45C)C3(C)C)OC(C(=O)O)C(OC3OC(COC4OC(CO)C(O)C(O)C4O)C(O)C(O)C3O)C2O)C(O)C(O)C1O (stereo unspecified),growth,NCI-H23 lung; 10 µM unless noted,-82.1% (active)
same,growth,NCI-H226 lung; 10 µM unless noted,-63.6% (active)
same,growth,NCI-H322M lung; 10 µM unless noted,-96.2% (active)
same,growth,HOP-62 NSCLC; 10 µM unless noted,-71.6% (active)
same,growth,NCI-H460 lung; 10 µM unless noted,15.4% (inactive)
same,growth,HOP-92 NSCLC,-38.7% (active)
same,growth,NCI-H522 lung,-64.9% (active)
same,growth,A549/ATCC NSCLC; 10 µM unless noted,-70.1% (active)
same,growth,786-0 renal; 10 µM unless noted,-91.9% (active)
same,growth,COLO 205 colon; 10 µM unless noted,-86% (active)
same,growth,DU-145 prostate; 10 µM unless noted,7.81% (active)
same,growth,K-562 leukemia; 10 µM unless noted,-30.8% (active)
same,growth,MALME-3M melanoma; 10 µM unless noted,-73% (active)
same,growth,MDA-MB-231 breast; 10 µM unless noted,-86.1% (active)
same,growth,RXF 393 renal; 10 µM unless noted,-51.2% (active)
same,growth,SF-268 CNS; 10 µM unless noted,1.99% (active)
same,growth,SF-295 CNS; 10 µM unless noted,-85.2% (active)
same,growth,SF-539 CNS; 10 µM unless noted,-84.5% (active)
same,growth,UACC-257 melanoma; 10 µM unless noted,-49.3% (active)
same,growth,M14 melanoma; 10 µM unless noted,-67.4% (active)
CCN1/C(=C\c2cc[n+](CC)c3ccccc23)C=Cc2ccccc21,growth,NCI-H23 lung; 10 µM unless noted,12.7% (inactive)
same,growth,NCI-H226 lung; 10 µM unless noted,19.6% (inactive)
same,growth,NCI-H322M lung; 10 µM unless noted,25.4% (inactive)
same,growth,HOP-62 NSCLC; 10 µM unless noted,18.7% (inactive)
same,growth,NCI-H460 lung; 10 µM unless noted,-32.8% (active)
same,growth,HOP-92 NSCLC,-21.9% (active)
same,growth,NCI-H522 lung,12.4% (inactive)
same,growth,A549/ATCC NSCLC; 10 µM unless noted,18.9% (inactive)
same,growth,786-0 renal; 10 µM unless noted,25% (inactive)
same,growth,COLO 205 colon; 10 µM unless noted,-35.2% (active)
same,growth,DU-145 prostate; 10 µM unless noted,22.9% (inactive)
same,growth,K-562 leukemia; 10 µM unless noted,16.4% (inactive)
same,growth,MALME-3M melanoma; 10 µM unless noted,1.55% (active)
same,growth,MDA-MB-231 breast; 10 µM unless noted,3.42% (active)
same,growth,RXF 393 renal; 10 µM unless noted,16.4% (inactive)
same,growth,SF-268 CNS; 10 µM unless noted,26.3% (inactive)
same,growth,SF-295 CNS; 10 µM unless noted,0.16% (active)
same,growth,SF-539 CNS; 10 µM unless noted,7.56% (active)
same,growth,UACC-257 melanoma; 10 µM unless noted,-1.1% (active)
same,growth,M14 melanoma; 10 µM unless noted,10.5% (inactive)
CCCCCCCCCCCCCCCCCCOP(=O)([O-])OC1CC[N+](C)(C)CC1,growth,NCI-H23 lung; 10 µM unless noted,76.2% (inactive) and 60.8% (inactive)
same,growth,NCI-H226 lung; 10 µM unless noted,48.9% (inactive) and 18.8% (inactive)
same,growth,NCI-H322M lung; 10 µM unless noted,59.2% (inactive) and 40% (inactive)
same,growth,HOP-62 NSCLC; 10 µM unless noted,5.84% (active) and -72.5% (active)
same,growth,NCI-H460 lung; 10 µM unless noted,1.19% (active) and -34.8% (active)
same,growth,HOP-92 NSCLC,-25.3% (active)
same,growth,NCI-H522 lung,-52.1% (active) and -87.8% (active)
same,growth,A549/ATCC NSCLC; 10 µM unless noted,17.1% (inactive) and 38.2% (inactive)
same,growth,786-0 renal; 10 µM unless noted,-28.4% (active) and -54.9% (active)
same,growth,COLO 205 colon; 10 µM unless noted,-34.2% (active) and -30.8% (active)
same,growth,DU-145 prostate; 10 µM unless noted,54.2% (inactive) and 25.3% (inactive)
same,growth,K-562 leukemia; 10 µM unless noted,30.3% (inactive) and 20.7% (inactive)
same,growth,MALME-3M melanoma; 10 µM unless noted,69.7% (inactive) and 16.3% (inactive)
same,growth,MDA-MB-231 breast; 10 µM unless noted,11% (inactive) and -10.4% (active)
same,growth,RXF 393 renal; 10 µM unless noted,-49% (active) and 41.2% (inactive)
same,growth,SF-268 CNS; 10 µM unless noted,38.9% (inactive) and 13.7% (inactive)
same,growth,SF-295 CNS; 10 µM unless noted,19.5% (inactive) and 0.462% (active)
same,growth,SF-539 CNS; 10 µM unless noted,36.3% (inactive) and 4.21% (active)
same,growth,UACC-257 melanoma; 10 µM unless noted,45.4% (inactive) and 19% (inactive)
same,growth,M14 melanoma; 10 µM unless noted,-33.9% (active) and -72.8% (active)
Oc1c(Br)cc(Cl)cc1C(c1cc(Cl)cc(Br)c1O)C(Cl)(Cl)Cl,growth,NCI-H23 lung; 10 µM unless noted,5.88% (active)
same,growth,NCI-H226 lung; 10 µM unless noted,33.4% (inactive)
same,growth,NCI-H322M lung; 10 µM unless noted,15.2% (inactive)
same,growth,HOP-62 NSCLC; 10 µM unless noted,59.2% (inactive)
same,growth,NCI-H460 lung; 10 µM unless noted,1.1% (active)
same,growth,HOP-92 NSCLC,-33.5% (active)
same,growth,NCI-H522 lung,-9.4% (active)
same,growth,A549/ATCC NSCLC; 10 µM unless noted,14% (inactive)
same,growth,786-0 renal; 10 µM unless noted,26.9% (inactive)
same,growth,COLO 205 colon; 10 µM unless noted,59.2% (inactive)
same,growth,DU-145 prostate; 10 µM unless noted,31.1% (inactive)
same,growth,K-562 leukemia; 10 µM unless noted,13.7% (inactive)
same,growth,MALME-3M melanoma; 10 µM unless noted,-0.8% (active)
same,growth,MDA-MB-231 breast; 10 µM unless noted,-11.3% (active)
same,growth,RXF 393 renal; 10 µM unless noted,12% (inactive)
same,growth,SF-268 CNS; 10 µM unless noted,21.9% (inactive)
same,growth,SF-295 CNS; 10 µM unless noted,9.03% (active)
same,growth,SF-539 CNS; 10 µM unless noted,30.8% (inactive)
same,growth,UACC-257 melanoma; 10 µM unless noted,33% (inactive)
same,growth,M14 melanoma; 10 µM unless noted,31.4% (inactive)
O=C(O)c1c(Cl)c(Cl)c(Cl)c(Cl)c1-c1c2cc(I)c(=O)c(I)c-2oc2c(I)c(O)c(I)cc12,growth,NCI-H23 lung; 10 µM,103% (inactive) and 91.8% (inactive) and 101% (inactive)
same,growth,NCI-H23 lung; 100 µM,-60% (active)
same,growth,NCI-H226 lung; 10 µM,113% (inactive) and 99.1% (inactive) and 94.4% (inactive)
same,growth,NCI-H226 lung; 100 µM,25.9% (inactive)
same,growth,NCI-H322M lung; 10 µM,108% (inactive) and 109% (inactive) and 78.1% (inactive)
same,growth,NCI-H322M lung; 100 µM,36.3% (inactive)
same,growth,HOP-62 NSCLC; 10 µM,108% (inactive) and 104% (inactive) and 125% (inactive)
same,growth,HOP-62 NSCLC; 100 µM,-66.5% (active)
same,growth,NCI-H460 lung; 10 µM,102% (inactive) and 115% (inactive) and 98.1% (inactive)
same,growth,NCI-H460 lung; 100 µM,98.8% (inactive)
same,growth,A549/ATCC NSCLC; 10 µM,103% (inactive) and 106% (inactive) and 96.4% (inactive)
same,growth,A549/ATCC NSCLC; 100 µM,25.2% (inactive)
same,growth,786-0 renal; 10 µM,109% (inactive) and 115% (inactive) and 112% (inactive)
same,growth,786-0 renal; 100 µM,8.48% (active)
same,growth,COLO 205 colon; 10 µM,121% (inactive) and 108% (inactive) and 119% (inactive)
same,growth,COLO 205 colon; 100 µM,-59.9% (active)
same,growth,DU-145 prostate; 10 µM,93.5% (inactive) and 95.2% (inactive) and 112% (inactive)
same,growth,DU-145 prostate; 100 µM,59% (inactive)
same,growth,K-562 leukemia; 10 µM,112% (inactive) and 113% (inactive) and 92.3% (inactive)
same,growth,K-562 leukemia; 100 µM,-33.1% (active)
same,growth,MALME-3M melanoma; 10 µM,110% (inactive) and 56.4% (inactive)
same,growth,MALME-3M melanoma; 100 µM,-11.9% (active)
same,growth,MDA-MB-231 breast; 10 µM,94.7% (inactive) and 102% (inactive) and 104% (inactive)
same,growth,MDA-MB-231 breast; 100 µM,-39.7% (active)
same,growth,RXF 393 renal; 10 µM,92.5% (inactive) and 90.9% (inactive) and 57.7% (inactive)
same,growth,RXF 393 renal; 100 µM,-78.9% (active)
same,growth,SF-268 CNS; 10 µM,88.2% (inactive) and 78.4% (inactive) and 96.9% (inactive)
same,growth,SF-268 CNS; 100 µM,19.8% (inactive)
same,growth,SF-295 CNS; 10 µM,100% (inactive) and 98.8% (inactive) and 96.3% (inactive)
same,growth,SF-295 CNS; 100 µM,15.3% (inactive)
same,growth,SF-539 CNS; 10 µM,95.4% (inactive) and 96.5% (inactive) and 77.9% (inactive)
same,growth,SF-539 CNS; 100 µM,-67.5% (active)
same,growth,UACC-257 melanoma; 10 µM,115% (inactive) and 117% (inactive) and 90.6% (inactive)
same,growth,UACC-257 melanoma; 100 µM,22.9% (inactive)
same,growth,M14 melanoma; 10 µM,104% (inactive) and 95.6% (inactive) and 119% (inactive)
same,growth,M14 melanoma; 100 µM,69.7% (inactive)
C=C(Cl)C(=NC(C)(C)C)Nc1ccccc1C,growth,NCI-H23 lung; 10 µM unless noted,98.8% (inactive)
same,growth,NCI-H226 lung; 10 µM unless noted,102% (inactive)
same,growth,NCI-H322M lung; 10 µM unless noted,109% (inactive)
same,growth,HOP-62 NSCLC; 10 µM unless noted,92.4% (inactive)
same,growth,NCI-H460 lung; 10 µM unless noted,106% (inactive)
same,growth,HOP-92 NSCLC,84.9% (inactive)
same,growth,NCI-H522 lung,67.7% (inactive)
same,growth,A549/ATCC NSCLC; 10 µM unless noted,111% (inactive)
same,growth,786-0 renal; 10 µM unless noted,97.9% (inactive)
same,growth,COLO 205 colon; 10 µM unless noted,55.2% (inactive)
same,growth,DU-145 prostate; 10 µM unless noted,87.1% (inactive)
same,growth,K-562 leukemia; 10 µM unless noted,19.8% (inactive)
same,growth,MALME-3M melanoma; 10 µM unless noted,83.9% (inactive)
same,growth,MDA-MB-231 breast; 10 µM unless noted,91.3% (inactive)
same,growth,RXF 393 renal; 10 µM unless noted,103% (inactive)
same,growth,SF-268 CNS; 10 µM unless noted,101% (inactive)
same,growth,SF-295 CNS; 10 µM unless noted,99.3% (inactive)
same,growth,SF-539 CNS; 10 µM unless noted,99.3% (inactive)
same,growth,UACC-257 melanoma; 10 µM unless noted,100% (inactive)
same,growth,M14 melanoma; 10 µM unless noted,85.1% (inactive)
